Assay outcomes (PubChem BioAssay)
HIV Env fusion = inhibitors of HIV-1 Env-driven cell-cell fusion, primary screen, HeLa-JRFL effector, CEM21 target cells, luciferase; inhibition, % at 12.3 µM; 360,000 tested, 1.1% active;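 active = mean replicate inhibition score of at least 50 and every replicate individually at or above 50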;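 also: 0% = plate neutral controls and 100% = maraviroc near 300 nM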
PglD DTNB = C. jejuni PglD acetyltransferase inhibitors, primary screen, biochemical, DTNB colorimetric, single point. 360,000 tested, 0.098% active. purified PglD enzyme, DTNB colorimetric CoA detection. inhibition, % at 12.5 µM. AID 602405, 2012. UDP-N-acetylbacillosamine N-acetyltransferase PglD (Campylobacter jejuni); in the data active = inhibition above about 16%, passing the limit was not always enough
NSD2 inh = NSD2 histone methyltransferase inhibitors, primary screen, biochemical, AlphaScreen, single concentration, set 2; 310,000 tested, 0.54% active; inhibition, % at 12.5 µM; NSD2 peptide methylation, 120 min; in the data active = inhibition above about 50%
CFTR F508del cor = F508del CFTR correction, initial screen, CFBE line, single point; 350,000 tested, 0.36% active; activity (quench increase), % at 7.58 µM; AID 720511, 2013; CFBE cells, YFP halide quenching; stimulated with forskolin plus potentiator P3; % fluorescence drop versus neutral controls;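 active = mean added fluorescence quench of at least 8% versus neutral control, with both replicates also reaching 8%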;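 also: cells transiently co-express mutant CFTR-F508del with the halide-sensitive YFP; corrector assay measuring rescue of mutant channel to the surface after 24 h compound exposure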
ALR H2O2 inh = inhibitors of human ALR sulfhydryl oxidase, primary screen, biochemical, H2O2 detection, HRP-luminol luminescence, single point; purified ALR, DTT oxidation; AID 485317, 2010; FAD-linked sulfhydryl oxidase ALR (Homo sapiens), P55789; 290,000 tested, 3.8% active; inhibition, % (test concentration not listed);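 active = mean replicate inhibition above about 79%, with every replicate also reaching it, limit read from the data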
Target sequence (P55789 whole entry, looked up): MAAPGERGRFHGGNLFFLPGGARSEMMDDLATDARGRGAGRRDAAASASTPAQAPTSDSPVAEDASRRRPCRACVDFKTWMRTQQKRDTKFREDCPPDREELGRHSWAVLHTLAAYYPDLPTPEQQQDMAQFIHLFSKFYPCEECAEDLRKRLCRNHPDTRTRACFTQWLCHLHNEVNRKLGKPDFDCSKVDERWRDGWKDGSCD
CASP6 VEID inh = human caspase-6 inhibitors, primary screen, biochemical, VEID-R110 fluorescence, single point, set 2 | P55212 | purified caspase-6, Z-VEID-R110 cleavage fluorescence | inhibition, % at 12.5 µM | 350,000 tested, 0.53% active | AID 686996, 2013;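 active = mean inhibition across replicates at least about 35%, with every replicate also reaching that limit, limit read from the data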;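 also: 0% = median of neutral control wells and 100% = no fluorescence left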
Target sequence (P55212 24-179 limits assumed): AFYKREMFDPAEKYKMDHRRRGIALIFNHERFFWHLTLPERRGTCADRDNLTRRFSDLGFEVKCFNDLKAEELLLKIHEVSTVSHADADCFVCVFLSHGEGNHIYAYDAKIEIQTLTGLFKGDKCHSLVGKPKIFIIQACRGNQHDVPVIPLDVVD
Target sequence (P55212 194-293 limits assumed): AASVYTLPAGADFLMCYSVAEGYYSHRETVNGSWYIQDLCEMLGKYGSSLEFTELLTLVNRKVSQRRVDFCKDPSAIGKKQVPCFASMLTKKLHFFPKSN
Numbers without * were called inactive; u = inconclusive; x = not tested or not shown; ! = a repeat was not active; [ ] = remark or other dose. Rows were chosen to be rich in hits. Some 4.1% of all compounds tested hit in one or more screens of this group.

SMILES | HIV Env fusion | PglD DTNB | NSD2 inh | CFTR F508del cor | ALR H2O2 inh | CASP6 VEID inh
CCc1ccc(NC(=O)CCS(=O)(=O)c2cccc3nsnc23)cc1 | -55.1 | -5.2 | -1.1 | x | -8.2 | x
C[C@H]1CCCCO[C@H](CN(C)Cc2ccccc2)[C@@H](C)CN([C@@H](C)CO)C(=O)c2cc(NS(=O)(=O)c3ccc(Cl)cc3)ccc2O1 | 47.3[16.7 µM] | 3.0 | x | 4.4 | x | 3.1
Cc1[nH]c2ccccc2c1SCC(=O)N1CCN(c2ccccc2)CC1 | -52.1 | 7.7 | x | -5.3 | 91.2* | 3.5
CN(C)c1ccc(/C=C/c2cccc[n+]2[O-])cc1 | -8.7 | -2.2 | 1.5 | -0.9 | u | -0.4
Cc1ccc(C2Nc3ccccc3NC3=C2C(=O)CC(C)(C)C3)c(O)c1 (stereo not given) | -18.5 | 0.5 | 1.1 | 1.4 | 63.3 | 4.4
COc1ccc(-c2ccc3c(c2)[C@H]2[C@H](CCN2S(=O)(=O)c2ccccc2C)[C@H](CO)N3C)cc1 | x | 5.1 | x | 0.9 | x | x
CC(C)COc1ccc(C(=O)CCN2CCCCC2)cc1 | x | 0.7 | 0.2 | x | 0.4 | x
NC(=S)c1ccc(OCCCc2ccccc2)cc1 | 70.3* | 2.6 | -0.3 | -0.2 | x | 1.2
C/C=C(/C(=C/C)c1ccc(O)cc1)c1ccc(O)cc1 | -22.0 | -3.8 | x | -5.5 | x | -1.4
O=C(O)c1ccc(-c2ccc(O)c(F)c2)cc1 | u | 1.5 | x | -5.6 | 98.0* | -0.3
CC(C)[C@H](NC(=O)c1ccco1)C(=O)NC12CC3CC(CC(C3)C1)C2 | 57.6* | x | -4.8 | 2.2 | 4.0 | -3.1
C[C@@H]1CCCCO[C@@H](CN(C)S(=O)(=O)c2ccc(Cl)cc2)[C@H](C)CN([C@@H](C)CO)C(=O)c2cc(NC(=O)Nc3ccccc3)ccc2O1 | 29.2[16.7 µM] | -9.2 | x | 2.4 | x | -2.1
CC(C)[C@H](NC(=O)c1c(F)cccc1F)C(=O)OCC(=O)NNC(=O)c1ccccc1 | -19.5 | -2.1 | -0.8 | 2.7 | x | 0.7
O=C(CSc1nc2ccccc2[nH]1)Nc1ccc2[nH]c(=O)[nH]c2c1 | 6.6 | -4.2 | -1.6 | 0.3 | 98.5* | -0.3
CCC(=O)N1CCC2(CC1)CN(S(C)(=O)=O)[C@@H](CO)c1[nH]c3cc(OC)ccc3c12 | x | x | x | 1.2 | x | x
C=C[C@@H]1c2cc(C)ccc2N(S(=O)(=O)c2ccc(C)cc2)[C@H](c2ccccc2)C1(C#N)C#N | 27.9 | -7.5 | x | -4.8 | -5.0 | 0.0
COCC(C)n1c(-c2ccc3c(c2)NC(=O)CO3)csc1=Nc1ccc(OC(F)F)cc1 (stereo not given) | 83.2*! | 1.9 | 7.2 | 0.8 | -1.2 | -0.9
O=C(NNc1ccc([N+](=O)[O-])cc1)C1CC2CCCC(C1)C2=O (stereo not given) | 4.1 | -3.0 | 1.5 | x | 85.8* | x
CC=Cc1ccc2n(c1=O)C[C@@H]1[C@@H](CO)[C@H](C(=O)NCCOC)[C@H]2N1Cc1ccccc1OC (mixture of isomers) | x | x | x | -3.1 | x | 0.2
Cc1ccccc1N1C(=O)c2ccccc2C1O (stereo not given) | 5.4 | 3.9 | -2.3 | 1.4 | 12.0 | -0.3
C=C[C@@H]1c2cc(C)ccc2N(S(=O)(=O)c2ccc(C)cc2)[C@H](c2ccccc2C(F)(F)F)C1(C#N)C#N | 56.3* | 1.8 | x | 0.7 | -7.7 | 1.6
COc1ccc(OC)c(NC(=O)C(C)OC(=O)c2cc3ccccc3[nH]2)c1 (stereo not given) | 58.2* | -2.1 | 0.2 | -4.4 | x | 1.8
COC(=O)c1ccc(S(=O)(=O)N2CCc3ccccc32)cc1 | -11.0 | -3.8 | -5.3 | 12.4* | -22.2 | 1.9
O=C(COc1ccccc1)N1CCN=C1c1ccccc1 | -33.3 | -0.6 | 0.7 | x | x | x
Cc1ccc(/C=N/NS(=O)(=O)c2ccc([N+](=O)[O-])cc2)o1 | 10.8 | -3.4 | 0.0 | x | 4.8 | x
SMILES | HIV Env fusion | PglD DTNB | NSD2 inh | CFTR F508del cor | ALR H2O2 inh | CASP6 VEID inh
O=C(c1ccccc1)N1CC2(C1)[C@H](c1ccccc1)[C@@H](CO)N2Cc1cccnc1 | x | x | x | 0.7 | x | -1.0
Cc1cccc(NC(=O)CSc2ncnc3nc[nH]c23)c1 | x | -5.4 | 0.7 | x | 90.2* | x
C[C@@H]1CN([C@H](C)CO)S(=O)(=O)c2ccc(C3=CCCCC3)cc2O[C@H]1CN(C)C | 10.7[16.7 µM] | x | x | 2.8 | x | x
Cc1noc(C)c1NC(=O)Nc1ccc2c(c1)C(=O)N([C@@H](C)CO)C[C@H](C)[C@H](CN(C)S(=O)(=O)c1ccc(F)cc1)OCCCC[C@H](C)O2 | 55.2*[16.7 µM] | 1.5 | x | 2.3 | x | -0.9
Cc1ccn2cc(-c3cccc(NC(=O)CCC(=O)O)c3)nc2c1 | -8.6 | -1.8 | -0.9 | -1.2 | 98.4* | 5.9
CCOc1ccc(C2NC(=O)C(C#N)=C(S)N2c2ccc(OC)cc2)cc1OC (stereo not given) | x | 0.6 | 15.2 | x | 97.1* | 1.3
C[C@@H]1CCCCO[C@@H](CN(C)Cc2ccc3c(c2)OCO3)[C@H](C)CN([C@@H](C)CO)C(=O)c2cc(NS(=O)(=O)c3ccccc3)ccc2O1 | 0.5[16.7 µM] | -2.8 | x | -0.8 | x | 1.9
CC1Oc2cc3oc4c(O)c(O)ccc4c(=O)c3c(O)c2C1(C)C (stereo not given) | x | -2.5 | x | x | 98.1* | x
COC(=O)c1c(C)oc(C)c1S(=O)(=O)NC(c1ccccc1)c1ccccc1 | 67.8* | -0.6 | -1.0 | -1.3 | -3.5 | 0.7
Cc1cc(C)nc(NS(=O)(=O)c2ccc(NC(=O)c3ccc(O)cc3O)cc2)n1 | -1.1 | 2.8 | -0.9 | -3.4 | 99.2* | 3.9
CCCNC(=O)N1CC2(CCN(C(=O)C3CCCCC3)CC2)c2c([nH]c3cc(OC)ccc23)[C@H]1CO | x | x | x | -2.2 | x | x
O=C(Nc1ccc2c(c1)OCO2)N[C@H]1CC[C@H](CCNC(=O)C2CCCC2)O[C@@H]1CO | -32.3[16.7 µM] | 2.9 | x | -2.7 | x | 1.0
NNC(=O)CC1=NNC(=O)C1 | 33.0 | 2.1 | 0.7 | 0.9 | x | 40.0*
CCCC#Cc1cnc2c(c1)C(=O)N([C@H](C)CO)C[C@H](C)[C@H](CN(C)C(=O)CN1CCOCC1)O2 | 5.3[16.7 µM] | x | x | -0.8 | x | x
O=C(Cc1ccccc1F)Nc1ccccc1N1CCCC1 | 28.4 | 1.4 | 8.5 | 2.1 | 98.2* | 3.0
Cc1ccc(Cn2c(SCc3cccnc3)nc3c2c(=O)n(C)c(=O)n3C)cc1 | x | -5.6 | -1.2 | x | -0.1 | x
Nc1c(Cl)ncnc1NCc1cccnc1 | -9.4 | 0.0 | 21.5 | -0.7 | -33.3 | 10.2
O=C(COC(=O)/C=C/c1ccc([N+](=O)[O-])cc1)NCC1CCCO1 (stereo not given) | 0.5 | x | x | 1.0 | 94.7* | 1.6
